Screening data deposited in PubChem BioAssay by Sanford-Burnham Center for Chemical Genomics.
CYP2C9 act: human CYP2C9 activators, primary screen, biochemical, luminescence; recombinant CYP2C9, luciferin-H conversion; stronger effect = higher value; factor 1 = untreated enzyme, 0 = blocked; activation factor at 5 µM; 1.4% of 96,000 active;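 active = activation factor of 2 or more for CYP2C9 at a 5 µM dose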
PLAP act: PLAP enzyme activators, biochemical, luminescence, HTS | purified PLAP enzyme, luminescent substrate read-out; stronger effect = higher value | Alkaline phosphatase, placental type (Homo sapiens), P05187 | activation fold at 20 µM | 1.2% of 96,000 active; in the data active = activation fold above about 2
CYP2C19 act: human CYP2C19 activators, primary screen, biochemical, luminescence; 96,000 tested, under 10 active; activation factor at 5 µM; recombinant CYP2C19, luciferin-H EGE luminescence; stronger effect = higher value; 0 = fully inhibited enzyme, 1 = untreated enzyme; Cytochrome P450 2C19 (Homo sapiens), P33261;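 active = activation factor of at least 2 at 5 µM in the primary screen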
Target sequence (P33261 whole entry, looked up): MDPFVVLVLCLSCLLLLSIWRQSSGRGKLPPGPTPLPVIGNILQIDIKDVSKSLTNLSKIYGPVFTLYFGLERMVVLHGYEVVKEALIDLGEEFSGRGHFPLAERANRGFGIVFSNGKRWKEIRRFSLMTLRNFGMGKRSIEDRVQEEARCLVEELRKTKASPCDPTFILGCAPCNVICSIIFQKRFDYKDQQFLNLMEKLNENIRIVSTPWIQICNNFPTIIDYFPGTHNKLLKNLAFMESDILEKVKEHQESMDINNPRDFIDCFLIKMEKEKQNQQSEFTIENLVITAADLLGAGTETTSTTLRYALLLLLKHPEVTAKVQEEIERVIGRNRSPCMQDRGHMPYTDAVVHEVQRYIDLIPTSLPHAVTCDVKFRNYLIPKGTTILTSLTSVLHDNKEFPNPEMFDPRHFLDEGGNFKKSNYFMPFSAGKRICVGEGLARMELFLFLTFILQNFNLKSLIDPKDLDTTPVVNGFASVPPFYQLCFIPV
CYP2C9 inhib: blockers of cytochrome P450 2C9 activity – biochemical, luminescence, ADME assay, primary screen | P11712 | CYP2C9 Supersomes, luciferin-H conversion | inhibition, % at 5 µM | 20% of 96,000 active | AID 777, 2007;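 active = blocking of liver enzyme CYP2C9 beyond about 50% at 5 µM, limit read from the data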
CYP2C19 inhib: blockers of cytochrome P450 2C19 activity – biochemical, luminescence, ADME assay, primary screen. P33261. CYP2C19 Supersomes, luciferin-H EGE luminescence, 30 min. inhibition, % at 5 µM. 21% of 96,000 active;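 active = CYP2C19 inhibition above a set limit at 5 µM in the primary screen, cut at about 50% in these data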
Numbers stand for hits; – = inactive. A selection: hits, their analogues and other compounds. The true share with any hit is near 31%.

SMILES	CYP2C9 act	PLAP act	CYP2C19 act	CYP2C9 inhib	CYP2C19 inhib
CCCCCOc1ccc(Cl)cc1CN1CCOCC1	–	–	–	54.2	90.5
Cc1ccc2c(n1)sc1c(N)ncnc12	–	–	–	–	–
CC(C)(C)C(=O)Cn1ncc(NC2CC2)c(Br)c1=O	–	–	–	–	62
COc1cc2c(cc1NC(=O)CN1CCN(S(=O)(=O)c3ccc(C)cc3)CC1)oc1ccccc12	–	–	–	–	–
O=C1C(C=NCc2ccccn2)=C(O)c2ccccc21	–	–	–	–	–
COc1cc(CNn2cnnc2)ccc1OCC(=O)NC(C)(C)C	–	–	–	–	–
Cc1cnc(C(=O)Nc2ccccc2-c2nnn(CC(=O)NC3CCCC3)n2)cn1	–	–	–	–	–
CCOC(=O)c1ccc(N2C(=O)C3ON(c4ccccc4)C(c4ccco4)C3C2=O)cc1 (stereo unspecified)	–	–	–	–	–
C/C(=N\OCC(=O)N/N=C/c1ccccc1)c1cccs1	–	–	–	–	82
Cc1ccccc1C(=O)Nc1nc2n(n1)C(c1ccccc1)CC(=O)N2 (stereo unspecified)	–	–	–	–	–
Cc1nc(NC(=O)CC(C)C)sc1-c1csc(Nc2ccc(Cl)cc2)n1	–	–	–	–	51
COc1ccccc1NC(=O)N(Cc1ccco1)Cc1cc2cc(C)cc(C)c2[nH]c1=O	–	–	–	62	60
COc1ccc(NC(=O)CNCCC2=CCCCC2)cc1	–	–	–	–	–
Cc1ccccc1-c1nc(S(=O)(=O)c2ccc(Br)cc2)c(NCc2cccnc2)o1	–	–	–	66	82
Cc1ccccc1NC(=O)Nc1ccccc1C(=O)NCc1ccccc1	–	–	–	59	–
CCN(CC)S(=O)(=O)c1ccc(-c2nnc(SCC(=O)Nc3ccc(OC)c(OC)c3)o2)cc1	–	–	–	70	–
Cn1c(SCC(=O)c2ccc3c(c2)Cc2ccccc2-3)nnc1-c1ccccc1	–	–	–	–	–
Cc1cc(-c2nn3c(-c4ccccc4)nnc3s2)c2ccccc2n1	–	–	–	–	79
Cc1cc(C)c2nc(SCC(=O)Nc3ccc(S(=O)(=O)N4CCCC4)cc3)c(C)cc2c1	–	–	–	88	–
Cc1cc(N)n(-c2ccc3ccccc3c2)n1	–	–	–	–	–
CC(C)(C)c1ccc(OCCC(=O)NC2=NCCS2)cc1	–	–	–	–	–
COC(=O)c1ccc2c(c1)N(Cc1nc(-c3cccc(C)c3)oc1C)C(=O)C1CCCN21 (stereo unspecified)	–	–	–	–	–
Cc1cc(=O)[nH]c(SCC(=O)Nc2ccc(S(=O)(=O)N3CCCCC3)cc2)n1	–	–	–	80	–
CN(Cc1ccccc1)S(=O)(=O)c1ccc(Cl)nc1	–	–	–	–	70.2
O=C1/C(=C\Nc2ccc(Cl)cc2)CCN1c1ncccn1	–	–	–	–	–
SMILES	CYP2C9 act	PLAP act	CYP2C19 act	CYP2C9 inhib	CYP2C19 inhib
O=C(/C=C/c1cc([N+](=O)[O-])ccc1OC(F)F)NCc1ccc(Cl)cc1	–	–	–	–	–
COc1ccc(CCNS(=O)(=O)c2ccc3c(c2)CCN3C(=O)CCC(=O)O)cc1OC	–	–	–	–	–
O=C(CSc1nc2ccccc2s1)N1CCCCC1	–	–	–	–	84
COc1ccc(CCn2c(=O)[nH]c3cc(C(=O)NCCN4CCOCC4)ccc3c2=O)cc1OC	–	–	–	–	–
C=C(C)Cn1c(=O)c2c(nc3n2CCN3c2cccc(Cl)c2C)n(C)c1=O	–	–	–	50.4	–
CC(C)Cn1c(-c2csc3ccccc23)n[nH]c1=S	–	–	–	–	77.6
CSCCOC(=O)c1[nH]c2c(c1C)C(=O)CC(c1ccco1)C2 (stereo unspecified)	–	–	–	52.4	–
O=C(CSc1nnc(-c2cccc(S(=O)(=O)N3CCCCC3)c2)o1)c1ccc[nH]1	–	–	–	–	–
Nc1nnc(N2CCc3ccccc32)s1	–	–	–	–	–
COc1ccc(C2=NOC(C(=O)NCc3ccc(F)cc3)C2)cc1OC (stereo unspecified)	–	–	–	–	–
O=C1NC(c2ccccc2)=NC1(NS(=O)(=O)c1ccccc1)C(F)(F)F (stereo unspecified)	–	–	–	–	–
CCOC(=O)c1c(C2CCN(C(=O)OCC)CC2)nc2ccccn12	–	–	–	72	–
O=C(CSc1nc2ccccc2c(=O)n1-c1ccccc1)N1CCCC1	–	–	–	51.0	–
COC(=O)c1[nH]c2ccc(Cl)cc2c1NC(=O)CCN1CCN(C2CCCCC2)CC1	–	–	–	–	55
Nc1nc2n(n1)C(c1cccc(Br)c1)CC(c1ccccc1)N2 (stereo unspecified)	–	–	–	–	–
COc1ccccc1Nc1nc(N)nc(CSc2nnc(C)s2)n1	–	–	–	–	–
CCCCNCc1cc(Br)c(OCc2cccs2)c(OC)c1	–	–	–	–	64.6
N#CC(=C1CCCC1)c1nc(-c2ccccc2O)cs1	–	–	–	–	72
COc1ccc(Cl)cc1C(=O)Nc1ccc(NC(=O)c2ccco2)cc1	–	–	–	–	–
O=C(Nc1ccc(Oc2ccc(NC(=O)C3CCCO3)cc2)cc1)C1CCCO1 (stereo unspecified)	–	–	–	53.9	–
Cc1ccc(C)c2[nH]c(=O)c(CCNC(=O)C(C)C)cc12	–	–	–	–	–
CCCCN(Cc1ccccc1)C(=O)C1CCN(S(=O)(=O)c2c(C)noc2C)CC1	–	–	–	–	–
COc1ccc(OC)c2[nH]c(=O)c(CCNC(=O)CC(C)C)cc12	2.5	–	–	–	–
CC1(C)NC(=O)N(CCCCOc2cccc(C(F)(F)F)c2)C1=O	–	–	–	61	85
CCOc1ccc(N=C(NC#N)SC)cc1	–	–	–	–	70
SMILES	CYP2C9 act	PLAP act	CYP2C19 act	CYP2C9 inhib	CYP2C19 inhib
CCCC(=O)Nc1ccc2nc(SCC(=O)Nc3ccc(N4CCOCC4)c(Cl)c3)sc2c1	–	–	–	69	–
CCn1c(SCC(=O)Nc2nc(C)cs2)nnc1-c1ccoc1C	–	–	–	–	75.3
CCOC(=O)c1c(C)oc2cc(Br)c(OC)cc12	–	–	–	–	–
CC1(c2ccccc2)NC(=O)N(CCOc2ccccc2)C1=O (stereo unspecified)	–	–	–	–	65.1
O=C(NC1=NCCS1)c1nc(-c2ccccc2)n(-c2ccccc2)n1	–	–	–	–	–
O=C1c2ccccc2CC1Sc1nnc(-c2ccncc2)o1 (stereo unspecified)	–	–	–	87	96
